Source: PubChem BioAssay AID1347055 (National Center for Advancing Translational Sciences (NCATS), 2019)
The whole screen tested about 54,000 compounds, of which about 120 (0.22%) were called active. About 8% were inconclusive and are not listed. Calls come from the whole dose curve; as a rule, active = well fitted inhibition curve with a large enough effect; inconclusive = small, poorly fitted or top-dose-only effect, or effect the other way; inactive = flat fitted curve, though single readings scatter. This excerpt belongs to a sample that is enriched for actives.

target: Fumarate hydratase, mitochondrial (Homo sapiens) (UniProt P07954); experiment: Identification of activators of human fumarate hydratase by quantitative high-throughput screening; details: FH coupled MDH/diaphorase resazurin fluorescence, 15 min; series mostly up to 79.9 µM; activity change, negative = inhibition: at the top concentration; note: the screen sought activators but most active calls are inhibition curves; nearly all actives have a fitted effect of over 45% in size
From the text: Fumarate hydratase (FH) is a metabolic enzyme that is part of the Krebs-cycle, and reversibly catalyzes the hydration of fumarate to malate. Mutations of the FH gene have been associated with fumarate hydratase deficiency (FHD), hereditary leiomyomatosis, renal cell cancer (HLRCC), and other diseases. Currently there are no high-quality small molecule probes for studying human fumarate hydratase. To address this, we developed a quantitative high throughput screening (qHTS) FH assay and screened a total of 57,037 compounds in dose-response. While no inhibitors of FH were confirmed, a series of phenyl-pyrrolo-pyrimidine-diones (12 compounds) were identified as activators of human fumarate hydratase. […] The binding of two compounds from the series to human fumarate hydratase was confirmed by microscale thermophoresis. The low hit rate in this screening campaign confirmed that FH is a "tough target" to modulate, and the small molecule activators of human fumarate hydratase reported here may serve as a starting point for further optimization and development into cellular probes of human FH and potential drug candidates.
For primary high-throughput screen, 3 ul of FH solution (containing 13.33nM human fumarate hydratase, 13.33IU/ml malic dehydrogenase, 0.2mM NAD, 0.067mg/ml diaphorase and 0.067mM resazurin in the assay buffer (50 mM Tris pH 8.0, 5 mM MgCl2, 0.01% Brij 3) was dispensed into each well in a black solid bottom 1536-well assay plate (Greiner Bio-One) using a BioRAPTR FRD dispenser (Beckman Coulter, Brea, CA). A 1536-well pintool dispenser outfitted with 20 nl pins (Wako Automation, San Diego, CA) was used to transfer 20 nL of DMSO-solubilized compound (Cherrypick plates) to each 1536-well assay plate. Each compound was screened at five concentrations: 15 nM, 151 nM, 1.5 uM, 15.4 uM, 76.9 uM. Following compound transfer, plates were incubated in room temperature for 10 minutes. 1 uL of substrate solution containing fumaric acid (160 uM) was dispensed via BioRAPTR FRD to initiate the reaction. Plates were immediately transferred to a ViewLux microplate imager (PerkinElmer, Waltham, MA), and any resulting resorufin fluorescence was measured (exitation/emission, 525/598 nm) at 0 and 15 minutes. The exposure time is 1 second. Fluorescence from each well was normalized using enzyme-free and DMSO-treated control wells on each plate, and changes in fluorescence (delta RFU) were calculated using the difference in fluorescent signal for each well at 15 minutes versus 0 minutes.
% is set by controls: 0 for no effect and ±100 for the full control effect.

Sequence of Fumarate hydratase, mitochondrial (Homo sapiens) (P07954 whole entry, looked up): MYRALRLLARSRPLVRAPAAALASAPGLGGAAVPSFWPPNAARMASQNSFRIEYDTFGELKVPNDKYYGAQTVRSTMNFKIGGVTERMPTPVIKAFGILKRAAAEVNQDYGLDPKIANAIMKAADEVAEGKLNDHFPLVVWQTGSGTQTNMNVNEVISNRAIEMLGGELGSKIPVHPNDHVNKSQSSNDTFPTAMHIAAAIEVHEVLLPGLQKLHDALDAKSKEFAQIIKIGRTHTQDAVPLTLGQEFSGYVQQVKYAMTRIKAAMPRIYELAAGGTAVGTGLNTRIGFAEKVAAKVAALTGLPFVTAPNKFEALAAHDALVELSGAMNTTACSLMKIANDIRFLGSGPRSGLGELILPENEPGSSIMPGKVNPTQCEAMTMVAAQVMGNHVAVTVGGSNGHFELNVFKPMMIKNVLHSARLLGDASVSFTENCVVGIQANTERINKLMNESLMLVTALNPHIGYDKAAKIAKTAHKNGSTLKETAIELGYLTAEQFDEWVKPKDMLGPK

Activity change, negative = inhibition, inactive:
Cc1ccccc1C#Cc1ccc(CCC(=O)O)cc1 -7.53%
CC(CCC1(O)OC2CC3C4CC=C5C[C@@H](O[C@@H]6O[C@H](CO)[C@@H](O[C@@H]7O[C@@H](C)[C@H](O)[C@@H](O)[C@H]7O)[C@H](O)[C@H]6O[C@@H]6O[C@@H](C)[C@H](O)[C@@H](O)[C@H]6O)CC[C@]5(C)C4CC[C@]3(C)[C@@]2(O)[C@@H]1C)CO[C@@H]1O[C@H](CO)[C@@H](O)[C@H](O)[C@H]1O (stereo partly drawn) 0.389% [at 20.6 µM]
COc1ccc(N2CCN(C(=O)c3c(C)oc4nc(C)nc(N5CCCC5)c34)CC2)cc1 -7.16%
CC(C)(C)OC(=O)N1CCC(c2c(C(=O)NCCc3ccsc3)cnn2-c2ccc(F)cc2F)CC1 -7.51%
C/C=C/C=C/[C@@H]1O[C@](O)([C@H](CC)C(=O)NC/C=C/C=C(\C)[C@@H](OC)[C@@H](C)[C@@H]2O[C@H](/C=C/C=C/C=C(\C)C(=O)c3c(O)ccn(C)c3=O)[C@H](O)[C@@H]2O)[C@H](O)[C@H](O)C1(C)C -9.63% [at 20.6 µM]
CC(O)COc1ccccc1 (stereo not drawn) -10.1% [at 53.3 µM]
CC(C)C(=O)Nc1nc2c(s1)CC(C(C)(C)C)CC2 (stereo not drawn) -26%
CCOC(=O)CNc1nc2ccccc2n2c(C)nnc12 -4.82%
C[C@H]1COCCN1c1cc(C2(S(=O)(=O)C3CC3)CC2)nc(-c2ccc(NC(=S)NCCO)cc2)n1 -2.67%
Cn1c(=O)c2c(n3c4ccccc4nc13)NC(=O)CC2c1cccc(Cl)c1 (stereo not drawn) -25.1%
O=C(Cn1c(=O)n(Cc2cccs2)c(=O)c2cccnc21)Nc1ccc(F)cc1 -20.5%
Cc1ccc(-c2nnc3c4ccccc4c(C)nn23)cc1NC(=O)c1cccc(Br)c1 3.86%
CC(=O)c1ccc(NC(=O)CCc2nc(-c3ccc(C)cc3)no2)cc1 -9.62%
O=C(Nc1ccc2nc(SCC(=O)N3CCCc4ccccc43)sc2c1)c1ccc(F)cc1 -6.95%
CNc1ccc(-c2nc(-c3ccccc3C)no2)cc1[N+](=O)[O-] 0.855%
C/C1=C\CC(C)(C)/C=C/C/C(C(=O)O)=C/CC1 -17.8%
C1CCC[C@H]2CCCN3CC[C@@H](CCCCCC[C@@H]4CCCN5CC[C@@H](CC1)O[C@@H]45)O[C@@H]23 -2.71% [at 0.217 µM]
CC(=O)N1CCCc2cc(S(=O)(=O)N3CCC(C(=O)NCc4ccc(C)cc4)CC3)ccc21 2.25%
CSc1ccc(CCNC(=O)c2cc(C)nc3c2c(C)nn3-c2cccc(F)c2)cc1 -4.49%
CN(Cc1ccccc1)C(=O)CCS(=O)(=O)c1cc(Br)cc2c1N(C(=O)C1CC1)CC2 -0.325%
Cc1cc(C)c(NC(=O)c2cc3sc(Cl)cc3n2C)c(C)c1 -0.541%
CC(=O)[C@@H]1C[C@H](C(C)(C)O[C@@H]2O[C@H](CO)[C@@H](O)[C@H](O)[C@H]2O)CC[C@@]2(CO)OC(=O)C[C@@H]12 7.44% [at 53.3 µM]
COc1ccc(NC(=O)c2ccco2)cc1NC(=O)COc1ccc(C)c(C)c1 1.59%
CC(C)CC(c1c(O)c(C=O)c(O)c(C=O)c1O)C1CCC(C)(O)C2CC(C(C)(C)O)CCC12C (stereo not drawn) -6.01% [at 53.3 µM]
Cc1nc2nc(NCc3cccc(Br)c3)[nH]n2c(=O)c1Cc1ccccc1 -4.21%
NC(=O)c1cnc(NCCc2ccc(O)c(Cl)c2)nc1NCc1ccccc1 -22.4%
CO[C@H]1C[C@@H]2CC[C@@H](C)[C@@](O)(O2)C(=O)C(=O)N2CCCC[C@H]2C(=O)O[C@H]([C@H](C)C[C@H]2CC[C@@H](OP(C)(C)=O)[C@H](OC)C2)CC(=O)[C@H](C)/C=C(\C)[C@@H](O)[C@@H](OC)C(=O)[C@H](C)C[C@H](C)/C=C/C=C/C=C/1C -2.79% [at 53.3 µM]
Cc1cc(Br)ccc1NC(=O)Cn1cnc2sc(C)c(S(=O)(=O)N3CCN(C)CC3)c2c1=O 3.35%
O=S(=O)(c1ccc(Cl)cc1)c1nnn2c1nc(NC1CCCC1)c1sccc12 -1.98%
C/C=C(\C)C(=O)OC1C=C(C)CC(OC(=O)c2ccc(O)cc2)C2C1(C)CCC2(O)C(C)C (stereo not drawn) -1.59% [at 53.3 µM]
Fc1ccc(-c2nc(-c3ccccc3F)[nH]c2-c2ccncc2)cc1 -0.997%
CC/C=C\CC1C(=O)C=CC1(CCCCCCCC(=O)O)OC(C)=O (stereo not drawn)
O=C(O)CC1CCC(c2ccc(-c3ccc(Nc4ccc(C(F)(F)F)nc4)cn3)cc2)CC1 (stereo not drawn) -2.5%
C=C1CCC2C(C)(COC(C)=O)CCCC2(C)C1CCC(C)CC(=O)O (stereo not drawn) -0.374% [at 53.3 µM]
CCOc1cc(/C=C(\C#N)C(=O)Nc2ccccc2C)ccc1OCc1cc(=O)n2nc(CC)sc2n1 -13.3%
Cc1ccc(S(=O)(=O)N2CCC(C(=O)Nc3cc(C)ccc3C)CC2)cc1 -35.1%
CC(O)/C=C/C1(O)C2(C)COC1(C)CC(O)C2 (stereo not drawn) -5.68%
Cc1cc(C)c2oc(C(=O)Nc3ccc(S(=O)(=O)N(C)c4ccccc4)cc3)cc(=O)c2c1 -17.4%
COC(=O)c1[nH]c(=O)c2ccccc2c1-c1ccc[nH]1 1.76%
COCCNS(=O)(=O)c1cc(-c2nn3c(C)nnc3c3ccccc23)ccc1C -5.96%
CCOc1ccccc1N(C)C(=O)c1cc2c(s1)-c1ccccc1OC2 -21.1%
NC1CCC(Nc2cc(-c3cccc(NCc4cccc(F)c4)n3)c(Cl)cn2)CC1 (stereo not drawn) 0.142%
CC(=O)c1cnc2ccc(-c3cc(Cl)c(O)c(Cl)c3)nc2c1NC1CCC(CN(C)C)CC1 (stereo not drawn) -1.45% [at 0.673 µM]
COc1ccccc1-c1c[nH]c2ncc(-c3cncc(C(=O)N(C)C)c3)cc12 3%
CCOc1ccc(CCNC(=O)CN(c2ccc(C)cc2)S(=O)(=O)N(C)C)cc1OCC -7.19%
CCC1OC(=O)C(C)CC(C)C(=O)/C(C)=C/C(C)C(=O)/C=C/C1(C)O (stereo not drawn) 4.92% [at 53.3 µM]
COc1ccc(NC(=O)C(c2ccccc2)N2Cc3ccccc3C2=O)cc1 (stereo not drawn) -21.3%
Cc1cc(C)c(-n2cc(C)c3c(Cl)nc(C)nc32)c(C)c1 -2.66%
CC(=O)O[C@@H]1CC2C(C)(C)C(=O)C=C[C@]2(C)C2CC[C@]3(C)C(=CC(=O)[C@@H]3c3ccoc3)[C@@]21C (stereo partly drawn) 8.3% [at 53.3 µM]
CC1CCC2C(C(=O)O)=CC3C(O)C(C)(C)CC123 (stereo not drawn) 3.29%
O=C(CN1C(=O)COc2ccc(S(=O)(=O)N3CCOCC3)cc21)N1CCN(c2cccc(Cl)c2)CC1 -5.4%
CCN(Cc1ccccc1)C(=O)CCS(=O)(=O)c1ccc2c(c1)oc(=O)n2C -6.23%
COc1ccc(NC(=O)CCN2CCN(CCO)CC2)cc1 9.05%
COc1ccc(Cn2c(=O)n(-c3ccccc3C)c(=O)c3c4c(sc32)CN(C(C)=O)CC4)cc1 -3.96%
COc1ccc(Cc2nc3ccc(C(=O)NCc4ccccc4Cl)cc3o2)cc1 -18.8%
CC(CNC(=O)c1nnc(Cc2cccc(F)c2)o1)c1ccccc1 (stereo not drawn) -6.76%
CCC/C=C/C(=O)O[C@H]1CC(C)(C)CC2[C@]13[C@H](O)O[C@@]21CCC2[C@@]4(C)CC[C@H](O[C@@H]5O[C@H](C(=O)O)[C@@H](O)[C@H](O[C@@H]6O[C@H](CO)[C@H](O)[C@H](O)[C@H]6O[C@@H]6O[C@@H](C)[C@H](O)[C@@H](O)[C@H]6O[C@@H]6OC[C@](O)(CO)[C@H]6O)[C@H]5O[C@@H]5O[C@H](CO)[C@H](O)[C@H](O)[C@H]5O)C(C)(C)C4CC[C@@]2(C)[C@]1(C)C[C@H]3OC(C)=O (stereo partly drawn) 27.8% [at 13.5 µM]
CC(O)C1CCC2C3CCC4CC(OC5OC(C(=O)O)C(O)C(O)C5O)CCC4(C)C3CCC12C (stereo not drawn) -5.83%
CC1(C)CCC2(C(=O)OC3OC(COC4OC(CO)C(O)C(O)C4O)C(O)C(O)C3O)CCC3(C)C(=CCC4C5(C)CCC(O)C(C)(C(=O)O)C5CCC43C)C2C1O (stereo not drawn) -1.76% [at 20.6 µM]
COc1cc(O)c(C(=O)CCc2ccc(O)cc2)c(O[C@@H]2O[C@H](CO)[C@@H](O)[C@H](O)[C@H]2O)c1 -13.3% [at 53.3 µM]
COc1ccc(C)cc1NC(=O)COCc1cc(-c2cccs2)on1 -26.2%
CC(=O)O[C@@H]1c2c3c(cc(O)c2C(=O)O[C@@H]1C)O[C@@]1(C)[C@@H](O)C[C@H]2C(C)(C)C(=O)C=C[C@]2(C)[C@@H]1C3 -6.54% [at 53.3 µM]
COC(=O)c1cc(NC(=O)c2cnc(SC)nc2-c2ccccc2)cc(C(=O)OC)c1 -19.3%
CNC(=O)c1ccc(-c2nc(CN3CCc4ccccc43)c(C)o2)cc1 -16.3%
CC(F)(F)CN1CCOc2c(nn(-c3ccccc3Cl)c2-c2ccc(Cl)cc2)C1=O -12.3%
Clc1ccc(CSc2nncn3c2cc2occc23)cc1 -10.1%
CCC(COC)n1nnc2c(Nc3ccc(OC)cc3C)nc(C)cc21 (stereo not drawn) -0.898%
C[C@@H]1COCCN1c1cc(C2(S(C)(=O)=O)CC2)nc(-c2cccc3[nH]ccc23)n1 -3.26%
CC(C)CC(=O)O[C@@H]1O[C@H](CO)[C@@H](O[C@H]2O[C@H](C)[C@@H](N[C@H]3C=C(CO)[C@@H](O[C@H]4O[C@H](CO)[C@@H](O[C@H]5O[C@H](CO)[C@@H](O[C@H]6O[C@H](CO)[C@@H](O)[C@H](O)[C@H]6O)[C@H](O)[C@H]5O)[C@H](O)[C@H]4O)[C@H](O)[C@H]3O)[C@H](O)[C@H]2O)[C@H](O)[C@H]1O 8.78% [at 20.6 µM]
CCCN(C(=O)Cn1ncc2c([nH]c3ccc(C)cc32)c1=O)c1ccccc1C -18%
CCc1ccc(CN(Cc2ccco2)C(=O)c2ccccc2Cl)cc1 -25.2%
Cc1nc2c(C(F)(F)F)cccc2nc1-c1ccc(-c2cccc(S(C)(=O)=O)c2)cc1 0.357%
COc1ccc(-c2cn3c(C)c(C(=O)Nc4cc(C)cc(C)c4)sc3n2)cc1 -2.84%
CC1CCC2C(C)(C)C(O)CCC2(C)C12Cc1c(O)cc3c(c1O2)CN(C(CCC(N)=O)C(=O)O)C3=O (stereo not drawn) -1.12% [at 53.3 µM]
Cc1ccc(S(=O)(=O)NCc2nc3nc(C)cc(C)n3n2)cc1 -12.1%
COc1cc(OC)c(NC(=O)c2ccc(Cc3cc4c(cc3C)C(C)(C)CCC4(C)C)o2)c(OC)c1 -27.2%
O=C(Nc1ccc2nc(SCC(=O)N3CCCc4ccccc43)sc2c1)c1ccc(Cl)cc1 -13.7%
COc1ccc(OC)c(CNC(=O)c2c3c(nc4ccccc24)C(=O)N(C2CCCCC2)C3)c1 -6.19%
